The list is not random: actives were taken first. Their share in the collection is about 11%.
OTUD3 inh: inhibitors of human OTUD3 deubiquitinase | OTU domain-containing protein 3 (Homo sapiens), Q5T2D3 | purified OTUD3, Ub-rhodamine fluorescence, 2 h | inhibition, % at 25 µM | 47,000 tested, 0.7% active | AID 1645858, 2021
Target sequence (Q5T2D3 whole entry, looked up, the tested form may be a part): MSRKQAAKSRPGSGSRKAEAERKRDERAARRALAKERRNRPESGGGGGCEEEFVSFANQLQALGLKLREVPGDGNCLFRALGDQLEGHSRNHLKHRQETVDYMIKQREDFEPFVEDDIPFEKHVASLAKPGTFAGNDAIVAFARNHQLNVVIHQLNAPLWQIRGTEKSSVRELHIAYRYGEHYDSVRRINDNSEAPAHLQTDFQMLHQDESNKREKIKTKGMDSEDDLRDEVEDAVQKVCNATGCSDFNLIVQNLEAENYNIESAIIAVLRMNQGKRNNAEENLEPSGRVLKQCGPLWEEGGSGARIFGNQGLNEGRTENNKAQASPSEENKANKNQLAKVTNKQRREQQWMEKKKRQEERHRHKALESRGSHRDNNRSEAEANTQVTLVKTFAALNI
USP28 block: inhibitors of human USP28 deubiquitinase. purified USP28, Ub-rhodamine cleavage fluorescence, 30 min. inhibition, % at 25 µM. 47,000 tested, 3% active. Ubiquitin carboxyl-terminal hydrolase 28 (Homo sapiens), Q96RU2
USP30 inh: inhibitors of human USP30 deubiquitinase. Ubiquitin carboxyl-terminal hydrolase 30 (Homo sapiens), Q70CQ3. 47,000 tested, 5.3% active. inhibition, % at 25 µM. purified USP30, Ub-rhodamine cleavage fluorescence
USP17 block: inhibitors of human USP17 deubiquitinase | purified USP17, Ub-rhodamine cleavage fluorescence, 3 h | inhibition, % at 50 µM | 47,000 tested, 6.5% active | Ubiquitin carboxyl-terminal hydrolase 17-like protein 5 (Homo sapiens), A8MUK1
* marks the source's active call; other numbers are inactive results; i = inactive; nt = not tested or not shown. Rule as the data show it: active = inhibition above about 30%; inactive = the rest.

SMILES | OTUD3 inh | USP28 block | USP30 inh | USP17 block
CC(C)CCN1C[C@H]2C[C@H](C(=O)Nc3cccnc3)[C@@H](C1)O2 | 4.0 | -2.4 | 4.5 | nt
CC(C)c1cc2c(c(O)c1O)C1(C(=O)O)CCCC(C)(C)C1CC2 (configuration not stated) | 46.5* | 53.1* | 80.7* | 87.8*
CCCC1Cc2cc3c(c(O)c2C(=O)O1)-c1c(c(OC)c2oc4c(O[C@H]5C[C@H](O)[C@H](O[C@H]6C[C@H](O)[C@H](O[C@H]7C[C@H](OC)[C@H](O)C(C)O7)C(C)O6)C(C)O5)ccc(O)c4c(=O)c2c1O)[C@H](O)[C@@H]3O (some centres not stated) | 1.0 | 1.2 | -60.4 | 37.2*
CC[C@@H](C)C[C@H](C)C(=O)c1c(O)c(OC)c(OC)[nH]c1=O | 12.3 | 11.8 | 20.5 | 26.4
O=c1c2ccccc2nc(/C=C\c2ccc(F)c(F)c2)n1-c1cccc([N+](=O)[O-])c1 | 3.6 | -8.2 | -2.2 | 6.5
C[C@@H]1CC[C@@]2(NC1)OC1CC3C4CC=C5C[C@@H](O)CC[C@]5(C)C4CC[C@]3(C)C1[C@@H]2C (some centres not stated) | 11.1 | 5.3 | 10.6 | 10.0
CC[C@@]1(O)C[C@H](OC2CC(N(C)C)C(OC3CC4OC5CC(=O)C(C)OC5OC4C(C)O3)C(C)O2)c2c(cc3c(c2O)C(=O)c2c(O)ccc(O)c2C3=O)[C@H]1C(=O)OC (some centres not stated) | -168.7 | -206.2 | i | -163.1
C/C=C(\C)[C@H]1C=C[C@H]2C[C@@H](C)C[C@@H](C)[C@@H]2[C@H]1/C(O)=C1\C(=O)NC(CC(C)(O)C(=O)O)C1=O (some centres not stated) | 2.1 | 4.0 | -9.0 | -21.9
O=C1C2CCN(CC2)C1Cc1ccc(Cl)cc1 (configuration not stated) | -3.0 | -0.2 | 0.2 | -13.8
CC1OC(OC2/C=C/C=C/C=C/C=C/CC/C=C\C=C\[C@H](C)[C@@H](O)[C@H](C)[C@@H](C)OC(=O)C[C@H](O)C[C@H](O)C[C@H](O)CC[C@@H](O)[C@H](O)C[C@]3(O)C[C@@H](O)[C@@H](C(=O)O)[C@@H](C2)O3)C(O)C(N)C1O (some centres not stated) | -117.2 | -117.8 | i | -138.9
O=C(CNC(=O)c1ccccc1Br)Nc1ccc(Br)cc1C(=O)c1ccccc1 | 15.0 | 13.9 | 43.4* | 21.7
CN(C)[C@@H]1C(=O)C(C(N)=O)=C(O)[C@@]2(O)C(=O)C3=C(O)c4c(O)cccc4[C@@](C)(O)[C@H]3C[C@@H]12 | 24.4 | 27.7 | -99.0 | 50.8*
COc1cc(N2CC[C@@H]3OCCN(C)[C@H]3CC2)ncn1 | 15.4 | 15.2 | 33.5* | 11.4
CC(C)N1CCOCC2(CN(C(=O)c3cccnc3)CCO2)C1 (configuration not stated) | 6.6 | 0.1 | 17.7 | -6.4
O=C(CNC(=O)OCc1ccccc1)Nc1ccc(Br)cc1C(=O)c1ccccc1Cl | 14.4 | -2.1 | -6.0 | 77.1*
CCC(CC(C)C(=O)O)C(=O)CC/C1=C/C(C)C/C(C)=C/C(C)C(O)C(C)CCC(CCCC/C=C/C(C)CCC(C)OC(=O)CC(CC(=O)O)C(=O)O)OC(=O)CC(C(=O)O)CC(=O)OC1 (configuration not stated) | 3.2 | -0.1 | 32.4* | 0.4
CN(C)[C@@H]1C(=O)C(C(N)=O)=C(O)[C@@]2(O)C(=O)C3=C(O)c4c(O)cccc4[C@@](C)(O)C3[C@H](O)[C@@H]12 (some centres not stated) | 90.1* | 87.3* | 50.4* | 84.5*
CC(C)c1cc2c(c(O)c1O)[C@@]1(C(=O)O)CCCC(C)(C)[C@@H]1CC2 | 35.9* | 39.2* | 57.4* | 78.7*
CC(C)=CCC[C@H](C(=O)O)[C@@H]1CC[C@]2(C)C3=C(CC[C@@]12C)[C@@]1(C)CCC(=O)C(C)(C)C1CC3 (some centres not stated) | 11.4 | 16.8 | 31.7* | 36.3*
CN1C(=O)[C@]23CC4=CC=C[C@H](O)[C@H]4N2C(=O)[C@@]1(CO)SS3 | -11.3 | -16.3 | 50.5* | -18.2
CN1C(=O)OC2(CCN(Cc3cccc(C#N)c3)CC2)c2ccccc21 | -17.1 | -4.5 | -18.6 | -9.3
CC1CC[C@@]2(NC1)O[C@H]1C[C@H]3[C@@H]4CC=C5C[C@@H](O)CC[C@]5(C)[C@H]4CC[C@]3(C)[C@H]1[C@@H]2C (some centres not stated) | 13.7 | 31.2* | 37.6* | 51.7*
Cc1cccc(COc2ccc(C3SCC(=O)Nc4n[nH]c(C)c43)cc2)c1 (configuration not stated) | 13.2 | 12.6 | 20.7 | 56.1*
CCCCCC(O)c1c(O)cc2c(c1O)C(=O)c1c(O)cc(O)cc1C2=O (configuration not stated) | -73.8 | -47.9 | i | 57.7*
CC(C)N(C)C(=O)C1=NOC2(CCNCC2)C1 | 25.3 | 22.7 | 2.9 | -29.6
CCOC(=O)[C@@H]1[C@@H](c2ccccc2)CN2CCN(C(=O)N(C)C)C[C@H]12 | -10.8 | -14.9 | -43.6 | nt
C/C=C1/CN2[C@H]3C[C@@]45c6ccccc6N[C@@H]4[C@@H]2C[C@H]1C3(C(=O)OC)[C@@H]5O (some centres not stated) | -23.2 | -20.6 | -98.4 | -14.1
CCCCCCC(O)CCCCCC/C=C/[C@H](O)[C@@H](OC(C)=O)[C@H](O)[C@H](N)C(=O)O (some centres not stated) | -13.8 | -3.1 | -24.1 | 35.4*
CC(C)N1CC[C@@H]2[C@H](C1)CN2S(=O)(=O)c1cccnc1 | -8.4 | -10.2 | -35.4 | -22.6
